# From ChEMBL document CHEMBL1961873, “Compounds: GSK PKIS; Assays: Nanosyn kinase panel” (2012)
# What was measured:
# [1] = biological target: Sphingosine kinase 1 (Homo sapiens) (UniProt Q9NYA1); details: at 1 µM;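 note: mean SPHK1 inhibition value reported from the GSK PKIS kinase panel screen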
# [2] = biological target: T1, Sphingosine kinase 2 (Homo sapiens) (UniProt Q9NRA0); details: at 0.1 µM
# T1 sequence (whole entry): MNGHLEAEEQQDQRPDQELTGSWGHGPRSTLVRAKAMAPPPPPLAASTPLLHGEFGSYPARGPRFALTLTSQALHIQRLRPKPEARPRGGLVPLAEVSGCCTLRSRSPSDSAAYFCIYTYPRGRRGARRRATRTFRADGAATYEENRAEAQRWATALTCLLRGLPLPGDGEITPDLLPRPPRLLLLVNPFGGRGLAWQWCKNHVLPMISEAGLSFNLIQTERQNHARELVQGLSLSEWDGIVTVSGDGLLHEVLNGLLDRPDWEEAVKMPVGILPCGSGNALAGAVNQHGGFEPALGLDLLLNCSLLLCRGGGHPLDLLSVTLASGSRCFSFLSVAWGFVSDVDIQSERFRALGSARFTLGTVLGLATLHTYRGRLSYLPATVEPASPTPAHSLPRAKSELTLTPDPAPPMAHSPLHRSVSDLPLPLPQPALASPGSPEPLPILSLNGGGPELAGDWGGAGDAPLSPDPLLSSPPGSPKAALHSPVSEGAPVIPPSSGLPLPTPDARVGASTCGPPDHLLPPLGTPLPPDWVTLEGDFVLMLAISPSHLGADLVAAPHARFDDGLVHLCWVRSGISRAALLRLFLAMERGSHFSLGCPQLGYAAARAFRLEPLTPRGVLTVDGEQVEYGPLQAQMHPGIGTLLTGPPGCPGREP
# [3] = biological target: T1, Sphingosine kinase 2 (Homo sapiens); details: at 1 µM
# [4] = biological target: Casein kinase II subunit alpha (Homo sapiens) (UniProt P68400); details: at 0.1 µM
# [5] = biological target: Casein kinase II subunit alpha (Homo sapiens) (UniProt P68400); details: at 1 µM
# [6] = biological target: T2, Inhibitor of nuclear factor kappa-B kinase subunit alpha (Homo sapiens) (UniProt O15111); details: at 0.1 µM
# T2 sequence (whole entry): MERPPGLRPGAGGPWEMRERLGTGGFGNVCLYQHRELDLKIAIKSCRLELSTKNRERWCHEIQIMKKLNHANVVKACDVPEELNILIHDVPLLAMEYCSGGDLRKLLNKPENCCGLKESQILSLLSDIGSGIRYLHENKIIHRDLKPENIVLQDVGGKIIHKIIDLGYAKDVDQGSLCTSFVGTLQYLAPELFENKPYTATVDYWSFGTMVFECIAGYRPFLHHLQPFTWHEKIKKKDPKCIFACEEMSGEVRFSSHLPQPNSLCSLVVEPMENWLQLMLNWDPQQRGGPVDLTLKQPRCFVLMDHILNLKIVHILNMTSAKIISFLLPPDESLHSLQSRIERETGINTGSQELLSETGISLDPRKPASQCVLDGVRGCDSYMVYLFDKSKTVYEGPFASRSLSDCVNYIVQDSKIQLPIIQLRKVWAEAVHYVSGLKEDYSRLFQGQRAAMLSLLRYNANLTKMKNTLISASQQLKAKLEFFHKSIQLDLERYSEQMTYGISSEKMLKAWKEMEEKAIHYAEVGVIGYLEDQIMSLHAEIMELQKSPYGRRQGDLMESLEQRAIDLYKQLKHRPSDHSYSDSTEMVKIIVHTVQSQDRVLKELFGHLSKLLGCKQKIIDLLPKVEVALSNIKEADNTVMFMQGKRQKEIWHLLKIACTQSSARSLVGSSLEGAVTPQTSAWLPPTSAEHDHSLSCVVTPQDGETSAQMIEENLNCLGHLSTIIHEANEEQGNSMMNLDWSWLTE
# [7] = biological target: T2, Inhibitor of nuclear factor kappa-B kinase subunit alpha (Homo sapiens); details: at 1 µM
# [8] = biological target: T3, Inhibitor of nuclear factor kappa-B kinase subunit beta (Homo sapiens) (UniProt O14920); details: at 0.1 µM
# T3 sequence (whole entry): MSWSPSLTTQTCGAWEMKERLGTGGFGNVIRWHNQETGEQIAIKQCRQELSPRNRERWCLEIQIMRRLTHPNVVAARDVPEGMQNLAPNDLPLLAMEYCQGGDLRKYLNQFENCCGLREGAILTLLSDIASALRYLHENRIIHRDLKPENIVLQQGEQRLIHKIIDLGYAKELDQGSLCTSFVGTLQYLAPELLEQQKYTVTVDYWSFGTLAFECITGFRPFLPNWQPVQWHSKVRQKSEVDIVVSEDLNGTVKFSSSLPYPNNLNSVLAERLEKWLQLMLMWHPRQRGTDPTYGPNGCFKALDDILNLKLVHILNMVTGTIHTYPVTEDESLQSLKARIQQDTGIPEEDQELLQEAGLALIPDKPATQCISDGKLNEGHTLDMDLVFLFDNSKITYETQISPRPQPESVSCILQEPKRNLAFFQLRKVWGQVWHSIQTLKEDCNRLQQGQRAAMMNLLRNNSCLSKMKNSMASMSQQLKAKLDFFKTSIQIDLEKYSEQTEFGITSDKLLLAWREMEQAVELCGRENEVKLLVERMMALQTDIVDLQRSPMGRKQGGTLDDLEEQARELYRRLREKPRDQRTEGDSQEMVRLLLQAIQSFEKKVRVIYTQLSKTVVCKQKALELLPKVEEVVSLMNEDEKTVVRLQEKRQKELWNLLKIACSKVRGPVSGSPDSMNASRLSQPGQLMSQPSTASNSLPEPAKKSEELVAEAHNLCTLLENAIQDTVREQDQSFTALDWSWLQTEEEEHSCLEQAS
# [9] = biological target: T3, Inhibitor of nuclear factor kappa-B kinase subunit beta (Homo sapiens); details: at 1 µM
# [10] = biological target: T4, Inhibitor of nuclear factor kappa-B kinase subunit epsilon (Homo sapiens) (UniProt Q14164); details: at 0.1 µM
# T4 sequence (whole entry): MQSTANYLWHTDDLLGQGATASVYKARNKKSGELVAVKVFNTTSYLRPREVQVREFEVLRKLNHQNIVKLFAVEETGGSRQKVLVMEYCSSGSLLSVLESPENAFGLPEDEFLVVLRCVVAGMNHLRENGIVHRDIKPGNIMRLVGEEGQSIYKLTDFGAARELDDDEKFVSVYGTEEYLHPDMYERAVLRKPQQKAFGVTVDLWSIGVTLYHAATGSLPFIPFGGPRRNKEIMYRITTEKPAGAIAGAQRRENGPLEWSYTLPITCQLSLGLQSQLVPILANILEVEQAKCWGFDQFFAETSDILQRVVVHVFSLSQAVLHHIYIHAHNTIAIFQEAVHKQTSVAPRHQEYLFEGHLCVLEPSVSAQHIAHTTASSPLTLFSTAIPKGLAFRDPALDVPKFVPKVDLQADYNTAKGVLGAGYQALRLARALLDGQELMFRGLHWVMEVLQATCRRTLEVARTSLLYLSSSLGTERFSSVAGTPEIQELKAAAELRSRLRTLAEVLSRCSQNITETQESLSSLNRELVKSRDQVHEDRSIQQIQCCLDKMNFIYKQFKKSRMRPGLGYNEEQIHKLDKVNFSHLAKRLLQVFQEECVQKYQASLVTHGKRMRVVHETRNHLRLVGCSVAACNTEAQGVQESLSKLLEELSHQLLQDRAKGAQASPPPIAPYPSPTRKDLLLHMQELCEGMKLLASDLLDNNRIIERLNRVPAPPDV
# [11] = biological target: T4, Inhibitor of nuclear factor kappa-B kinase subunit epsilon (Homo sapiens); details: at 1 µM
# [12] = biological target: T5, Serine/threonine-protein kinase Nek1 (Homo sapiens) (UniProt Q96PY6); details: at 0.1 µM
# T5 sequence (whole entry): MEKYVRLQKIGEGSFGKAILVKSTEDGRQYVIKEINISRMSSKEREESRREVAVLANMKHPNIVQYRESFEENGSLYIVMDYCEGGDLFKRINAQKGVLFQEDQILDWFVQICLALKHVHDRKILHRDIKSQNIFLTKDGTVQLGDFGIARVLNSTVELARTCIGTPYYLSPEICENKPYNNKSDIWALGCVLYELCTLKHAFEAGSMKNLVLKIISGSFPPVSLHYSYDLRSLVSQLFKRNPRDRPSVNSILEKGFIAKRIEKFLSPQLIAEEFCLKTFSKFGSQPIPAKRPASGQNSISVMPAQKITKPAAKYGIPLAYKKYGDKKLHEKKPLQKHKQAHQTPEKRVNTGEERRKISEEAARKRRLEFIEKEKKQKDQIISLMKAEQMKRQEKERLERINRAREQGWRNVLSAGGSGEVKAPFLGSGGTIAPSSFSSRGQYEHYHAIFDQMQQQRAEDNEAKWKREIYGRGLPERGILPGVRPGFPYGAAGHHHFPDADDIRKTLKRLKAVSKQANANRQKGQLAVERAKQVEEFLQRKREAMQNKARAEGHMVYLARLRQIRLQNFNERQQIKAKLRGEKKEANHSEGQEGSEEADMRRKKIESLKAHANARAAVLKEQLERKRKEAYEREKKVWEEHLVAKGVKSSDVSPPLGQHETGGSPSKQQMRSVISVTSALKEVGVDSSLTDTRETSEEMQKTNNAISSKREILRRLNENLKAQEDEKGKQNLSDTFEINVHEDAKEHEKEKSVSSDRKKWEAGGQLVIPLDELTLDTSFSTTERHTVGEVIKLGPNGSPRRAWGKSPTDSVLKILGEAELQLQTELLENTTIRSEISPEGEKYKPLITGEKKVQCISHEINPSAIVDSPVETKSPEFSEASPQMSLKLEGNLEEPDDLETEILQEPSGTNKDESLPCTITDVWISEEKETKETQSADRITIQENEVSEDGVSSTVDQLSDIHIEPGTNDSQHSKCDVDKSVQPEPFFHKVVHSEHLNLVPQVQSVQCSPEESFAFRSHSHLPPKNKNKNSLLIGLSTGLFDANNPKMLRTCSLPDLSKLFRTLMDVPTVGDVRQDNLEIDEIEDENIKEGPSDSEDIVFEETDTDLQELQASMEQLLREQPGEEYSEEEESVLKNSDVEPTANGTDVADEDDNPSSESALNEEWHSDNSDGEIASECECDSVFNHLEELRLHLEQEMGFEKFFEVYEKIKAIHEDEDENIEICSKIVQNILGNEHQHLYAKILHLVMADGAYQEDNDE
# [13] = biological target: T5, Serine/threonine-protein kinase Nek1 (Homo sapiens); details: at 1 µM
# [14] = biological target: T6, Serine/threonine-protein kinase Nek2 (Homo sapiens) (UniProt P51955); details: at 0.1 µM
# T6 sequence (whole entry): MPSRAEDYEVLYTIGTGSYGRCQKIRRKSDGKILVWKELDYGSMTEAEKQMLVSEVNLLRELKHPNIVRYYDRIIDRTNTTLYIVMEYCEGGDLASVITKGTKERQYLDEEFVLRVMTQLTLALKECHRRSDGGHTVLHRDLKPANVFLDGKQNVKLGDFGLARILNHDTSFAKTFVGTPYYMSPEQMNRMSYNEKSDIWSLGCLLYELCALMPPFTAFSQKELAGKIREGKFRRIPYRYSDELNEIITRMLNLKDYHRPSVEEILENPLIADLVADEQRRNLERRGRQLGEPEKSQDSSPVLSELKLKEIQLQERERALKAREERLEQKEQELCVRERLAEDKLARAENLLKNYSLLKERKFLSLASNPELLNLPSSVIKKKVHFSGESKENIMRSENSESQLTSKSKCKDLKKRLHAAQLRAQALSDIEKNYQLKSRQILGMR
# [15] = biological target: T6, Serine/threonine-protein kinase Nek2 (Homo sapiens); details: at 1 µM
# [16] = biological target: Serine/threonine-protein kinase Nek6 (Homo sapiens) (UniProt Q9HC98); details: at 0.1 µM
# [17] = biological target: Serine/threonine-protein kinase Nek6 (Homo sapiens) (UniProt Q9HC98); details: at 1 µM
# [18] = biological target: Serine/threonine-protein kinase Nek7 (Homo sapiens) (UniProt Q8TDX7); details: at 0.1 µM
# [19] = biological target: Serine/threonine-protein kinase Nek7 (Homo sapiens) (UniProt Q8TDX7); details: at 1 µM
# [20] = biological target: T7, Serine/threonine-protein kinase Nek9 (Homo sapiens) (UniProt Q8TD19); details: at 0.1 µM;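 note: reported value is the mean percent inhibition of NEK9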
# T7 sequence (whole entry): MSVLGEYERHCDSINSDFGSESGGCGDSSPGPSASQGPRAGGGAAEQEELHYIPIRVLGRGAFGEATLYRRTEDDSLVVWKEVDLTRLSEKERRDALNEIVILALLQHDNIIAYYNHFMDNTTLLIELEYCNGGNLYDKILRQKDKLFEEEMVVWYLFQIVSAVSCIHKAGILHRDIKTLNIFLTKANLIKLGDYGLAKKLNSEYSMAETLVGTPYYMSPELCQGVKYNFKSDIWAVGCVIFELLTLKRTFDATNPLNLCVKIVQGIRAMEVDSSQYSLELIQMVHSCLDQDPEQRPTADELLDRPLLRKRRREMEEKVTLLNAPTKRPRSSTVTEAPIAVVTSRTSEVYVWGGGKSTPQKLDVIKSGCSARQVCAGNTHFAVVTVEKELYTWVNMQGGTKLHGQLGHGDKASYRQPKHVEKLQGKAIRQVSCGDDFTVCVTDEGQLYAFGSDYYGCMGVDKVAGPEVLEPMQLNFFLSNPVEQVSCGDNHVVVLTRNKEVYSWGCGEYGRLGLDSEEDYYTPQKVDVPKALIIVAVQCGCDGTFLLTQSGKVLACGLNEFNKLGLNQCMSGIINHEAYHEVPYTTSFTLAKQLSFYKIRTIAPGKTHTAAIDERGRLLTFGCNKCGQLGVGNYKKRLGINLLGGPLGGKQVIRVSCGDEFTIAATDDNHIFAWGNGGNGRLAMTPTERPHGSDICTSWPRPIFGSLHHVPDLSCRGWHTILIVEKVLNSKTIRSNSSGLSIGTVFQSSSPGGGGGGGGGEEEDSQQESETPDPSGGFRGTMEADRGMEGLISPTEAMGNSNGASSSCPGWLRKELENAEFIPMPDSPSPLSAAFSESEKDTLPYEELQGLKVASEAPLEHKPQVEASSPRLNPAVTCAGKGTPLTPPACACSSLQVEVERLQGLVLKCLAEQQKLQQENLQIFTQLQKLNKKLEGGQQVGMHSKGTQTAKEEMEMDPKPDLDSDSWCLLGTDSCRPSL
# Sequence of Casein kinase II subunit alpha (Homo sapiens) (P68400 whole entry, looked up): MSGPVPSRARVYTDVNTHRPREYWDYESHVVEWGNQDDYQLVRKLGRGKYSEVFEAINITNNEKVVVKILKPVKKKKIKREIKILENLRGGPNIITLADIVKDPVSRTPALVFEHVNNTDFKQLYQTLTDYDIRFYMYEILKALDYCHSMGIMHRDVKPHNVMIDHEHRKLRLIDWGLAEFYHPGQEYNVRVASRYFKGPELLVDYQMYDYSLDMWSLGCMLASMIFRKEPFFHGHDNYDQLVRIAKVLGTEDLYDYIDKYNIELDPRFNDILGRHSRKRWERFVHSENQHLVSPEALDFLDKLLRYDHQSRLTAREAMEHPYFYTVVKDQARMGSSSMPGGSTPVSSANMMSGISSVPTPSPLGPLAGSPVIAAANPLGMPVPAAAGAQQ
# Sequence of Serine/threonine-protein kinase Nek6 (Homo sapiens) (Q9HC98 whole entry): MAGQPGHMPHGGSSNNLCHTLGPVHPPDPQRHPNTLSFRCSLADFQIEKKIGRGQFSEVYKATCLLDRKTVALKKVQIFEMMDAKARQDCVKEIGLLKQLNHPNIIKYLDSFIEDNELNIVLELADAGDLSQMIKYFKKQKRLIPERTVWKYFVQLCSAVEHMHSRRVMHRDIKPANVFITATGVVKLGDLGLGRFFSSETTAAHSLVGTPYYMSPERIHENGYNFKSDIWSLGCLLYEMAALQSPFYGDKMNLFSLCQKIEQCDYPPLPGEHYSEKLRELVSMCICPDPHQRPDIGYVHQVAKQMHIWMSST
# Sequence of Serine/threonine-protein kinase Nek7 (Homo sapiens) (Q8TDX7 whole entry, looked up): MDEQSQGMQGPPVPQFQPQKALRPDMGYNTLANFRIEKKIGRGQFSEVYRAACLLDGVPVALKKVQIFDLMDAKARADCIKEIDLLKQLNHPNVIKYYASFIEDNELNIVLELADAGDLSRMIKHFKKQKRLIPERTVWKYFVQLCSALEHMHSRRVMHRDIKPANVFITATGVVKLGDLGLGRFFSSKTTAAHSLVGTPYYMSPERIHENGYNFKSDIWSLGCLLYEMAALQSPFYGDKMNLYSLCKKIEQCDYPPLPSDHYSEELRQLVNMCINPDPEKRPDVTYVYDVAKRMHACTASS
# Sequence of Sphingosine kinase 1 (Homo sapiens) (Q9NYA1 whole entry): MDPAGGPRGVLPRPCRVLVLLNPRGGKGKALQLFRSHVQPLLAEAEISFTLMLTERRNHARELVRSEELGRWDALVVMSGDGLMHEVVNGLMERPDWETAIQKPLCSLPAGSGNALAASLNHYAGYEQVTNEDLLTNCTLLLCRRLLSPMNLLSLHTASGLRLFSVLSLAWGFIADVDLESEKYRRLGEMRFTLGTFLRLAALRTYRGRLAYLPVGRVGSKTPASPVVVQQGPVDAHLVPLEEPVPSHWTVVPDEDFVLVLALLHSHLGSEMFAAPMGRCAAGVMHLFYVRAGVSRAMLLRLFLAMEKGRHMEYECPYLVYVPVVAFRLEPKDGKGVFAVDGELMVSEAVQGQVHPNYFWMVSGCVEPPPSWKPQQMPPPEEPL
smiles,measurement,setting,value
COc1ccc2cc(-c3c(-c4ccncc4)nc(-c4ccc([S+](C)[O-])cc4)n3C)ccc2c1 (stereo not given),inhibition,[1],-3.23%
same,inhibition,[2],-1.61%
same,inhibition,[3],-1.21%
same,inhibition,[4],0.27%
same,inhibition,[5],-4.21%
same,inhibition,[6],3.64%
same,inhibition,[7],0.12%
same,inhibition,[8],3.95%
same,inhibition,[9],3.93%
same,inhibition,[10],4.41%
same,inhibition,[11],4.64%
same,inhibition,[12],1.1%
same,inhibition,[13],1.54%
same,inhibition,[14],3.66%
same,inhibition,[15],3.14%
same,inhibition,[16],0.57%
same,inhibition,[17],-1.38%
same,inhibition,[18],2.77%
same,inhibition,[19],2.17%
same,inhibition,[20],7.56%
